An excerpt weighted towards active compounds, which were near 8.7% of everything screened.
Sfp inh: qHTS Assay for Inhibitors of Bacillus subtilis Sfp phosphopantetheinyl transferase (PPTase); 4'-phosphopantetheinyl transferase ffp (Bacillus subtilis), Q9F4F7; Biochemical Sfp PPTase activity, qHTS; Potency, µM, actives largely listed as inhibitors; 310,000 tested, 3.5% active; AID 1490, 2009;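 note: the enzyme is Sfp with the accession as filed and its product quenches rhodamine fluorescence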
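Reaction rates are the 30-min fluorescence difference (ex 525, em 598 nm) in wells containing 15 nM Sfp, 5 uM rhodamine-CoA and 12.5 uM BHQ-2-YbbR at pH 7.6 with 10 mM MgCl2.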
HP1b binding inh: HTS for Inhibitors of HP1-beta Chromodomain Interactions with Methylated Histone Tails | Potency, µM (highest dose often 114 µM), usual class: inhibitors | Chromobox protein homolog 1 (Homo sapiens), P83916 | AID 540317, 2011 | AlphaScreen HP1-beta / biotin-H3K9me3 peptide binding | 390,000 tested, 0.56% active; note: nearly all actives have a fitted effect of over 70% in size
Target sequence (P83916 whole entry, looked up): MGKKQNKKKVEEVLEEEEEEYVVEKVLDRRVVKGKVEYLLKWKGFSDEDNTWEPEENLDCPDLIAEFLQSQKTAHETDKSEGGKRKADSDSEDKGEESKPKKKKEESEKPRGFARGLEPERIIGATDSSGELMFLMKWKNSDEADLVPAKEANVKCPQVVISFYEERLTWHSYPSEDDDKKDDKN
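HP1-beta protein (50 nM final) preincubated 30 min at room temperature with biotinylated H3(1-18)K9me3 peptide (50 nM) in PBS pH 7.4, 0.01% Tween-20, then compound added for 30 min. AlphaScreen streptavidin donor/nickel chelate acceptor beads (10 ug/mL final), 30 min dark, luminescence read.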
JMJD2A Tudor inh: qHTS Assay for Inhibitors of JMJD2A-Tudor Domain; Lysine-specific demethylase 4A (Homo sapiens), O75164; AlphaScreen JMJD2A-Tudor / H3K4me3 peptide binding; Potency, µM (doses to about 114 µM), usual class: inhibitors; 390,000 tested, 4.4% active; AID 504339, 2011; note: nearly all actives have a fitted effect of over 50% in size
BAZ2B inh: qHTS Assay for Inhibitors of BAZ2B; AID 504333, 2011; 360,000 tested, 4.4% active; AlphaScreen BAZ2B-H3K14Ac peptide displacement; Bromodomain adjacent to zinc finger domain protein 2B (Homo sapiens), Q9UIF8; Potency, µM (doses to about 114 µM), usual class: inhibitors; note: nearly all actives have a fitted effect of over 60% in size
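In this displacement format the biotinylated H3(5-23) peptide acetylated at Lys14 serves as ligand at 50 nM, with BAZ2B at 50 nM in PBS pH 7.4 containing 0.01% Tween-20. Donor and acceptor beads are 10 ug/mL final.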
ALOX12 inh: Primary qHTS assay for inhibitors of human arachidonate 12S-lipoxygenase (ALOX12): Round 2 | AID 1671190, 2021 | Potency, µM (doses to about 108 µM), actives largely listed as inhibitors | purified 12hLO, xylenol orange hydroperoxide absorbance | 580,000 tested, 1.1% active | Polyunsaturated fatty acid lipoxygenase ALOX12 (Homo sapiens), P18054
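Purified human 12hLO at 150 nM in 25 mM Hepes, 0.01% Triton X-100, pH 7.0, preincubated 15 min at room temperature with compound. Reaction started with 40 uM arachidonic acid, 30 min at room temperature. Hydroperoxide measured by Fe-xylenol orange, 573/405 nm absorbance ratio.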
G9a block: qHTS Assay for Inhibitors of Histone Lysine Methyltransferase G9a | G9a H3K9 monomethylation, AlphaScreen, 2 h | 350,000 tested, 8.8% active | Histone-lysine N-methyltransferase EHMT2 (Homo sapiens), Q96KQ7 | Potency, µM (top dose mostly 102 µM), hits mostly inhibitors; note: nearly all actives have a fitted effect of over 75% in size
Target sequence (Q96KQ7 913-1193 limits assumed): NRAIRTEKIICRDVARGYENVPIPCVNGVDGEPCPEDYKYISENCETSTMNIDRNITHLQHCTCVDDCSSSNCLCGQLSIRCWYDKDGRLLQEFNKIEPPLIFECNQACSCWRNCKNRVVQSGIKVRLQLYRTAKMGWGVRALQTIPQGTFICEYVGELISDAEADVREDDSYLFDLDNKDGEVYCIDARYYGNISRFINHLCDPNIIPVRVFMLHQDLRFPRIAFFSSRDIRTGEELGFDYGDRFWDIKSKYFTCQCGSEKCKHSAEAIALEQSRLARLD
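Compounds were preincubated with 20 nM G9a for 15 min, after which biotinylated H3K9 peptide (500 nM) and SAM (20 uM) started a 2 h room-temperature reaction. Monomethylated product was quantified by antibody-based AlphaScreen chemiluminescence.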
Numbers stand for hits; - = inactive; ? = inconclusive; . = no result shown; ! = a repeat was not active; [ ] = another dose, or the depositor's remark. Calls come from the whole dose curve; as a rule, active = well fitted curve in the direction sought with a large enough effect; inconclusive = small, poorly fitted or top-dose-only effect, or another doubt; inactive = no such curve, though single readings can be large; an effect the other way counts as inactive or inconclusive.

SMILES	Sfp inh	HP1b binding inh	JMJD2A Tudor inh	BAZ2B inh	ALOX12 inh	G9a block
CCN(CC)c1ccc(/C=C(/C#N)C(=O)NCc2ccccc2)o1	-	-	-	-	?	11µM
COc1cc(NC(=S)NC(=O)c2cccs2)ccc1NC(=O)C(C)C	-	-	-	-	7.08µM	?
COc1ccc(-n2nc3c(N)n[nH]c3cc2=O)cc1	-	-	-	-	-	50µM
Cc1ccc(C(=O)NCCC(=O)N2CC[C@@](C)(O)[C@@H](O)C2)cc1	.	.	.	.	-	.
O=Cc1ccccc1OCCOc1ccccc1C=O	-	-	-	-	-	-
Cc1oc(-c2ccc(OC(C)C)cc2)nc1Cn1nnc(C(=O)NCc2ccc(Cl)cc2)c1N	.	.	.	.	-	.
CCn1cc(-c2cc(C(=O)N3CCCCCC3)c3cccc(C)c3n2)cn1	.	.	.	.	-	.
COCCNC(=O)COC(=O)c1cc(-c2ccc(Cl)s2)nc2ccccc12	.	.	.	.	-	.
CN1C(=O)C2(CCN(C(=O)CCC3CCCCC3)CC2)c2ccccc21	.	.	.	.	-	.
N#Cc1ccc(CNC(=O)[C@@H]2Cc3nc[nH]c3CN2Cc2ccccc2)cc1	.	.	.	.	-	.
Oc1ccc(/C=N/N(c2ccccc2)c2ccccc2)cc1O	-	?	56µM	-	-	-
O=C(NCc1cccs1)Nc1cccs1	17.8µM	-	-	-	-	-[2.33 µM]
CCC(CC)NC(=O)COC(=O)/C=C/c1cccc2cccnc12	.	.	.	.	-	.
Cc1ccc(OCCn2cnc3ccccc3c2=O)c([N+](=O)[O-])c1	-	-	-	-	-	-
Cc1ccc(S(=O)(=O)Nc2ccc(Nc3ccccc3)cc2)cc1	-	-	?	?	18µM	.
O=C(COc1cccc(Br)c1)Nc1ccc2[nH]ncc2c1	.	.	.	.	-	.
CCOC(=O)c1c(N)sc(N)c1C(=O)OCC	?	8.91µM	?	50.1µM	50.1µM	3.16µM
CC(C)CSc1ccc(S(=O)(=O)NCC(=O)O)cc1[N+](=O)[O-]	-	-	-	-	-	50µM
Cn1c2ccccc2c2cc(C(=O)OCC(=O)N3CC(=O)Nc4ccccc43)sc21	-	-	-	-	-	50µM
Oc1ccc(C=NNC(=S)Nc2ccc(F)cc2)c(O)c1	.	-	?	.	39.8µM	.
COCCN1C(=O)[C@@H]2C[C@@H](CN2Cc2ccccc2Cl)Oc2ccccc21	.	.	.	.	-	.
N=c1n(CCN2CCCCC2)c2ccccc2n1CC(O)c1ccc(Cl)c(Cl)c1 (stereo not drawn)	?	-	?	-	?	17.8µM
O=C(NCc1ccco1)c1ccc(Cn2cc([N+](=O)[O-])cn2)o1	-	-	-	-	-	-
CN(C)c1cccc(C(=O)Nc2nnc(Cc3ccccc3)s2)c1	-	-	?	-	?	40µM
O=S(=O)(c1ccc2[nH]c3c(c2c1)CCCC3)N1CCCCC1	-	-	-	25µM	-	.
SMILES	Sfp inh	HP1b binding inh	JMJD2A Tudor inh	BAZ2B inh	ALOX12 inh	G9a block
O=C(O)c1ccc(Nc2nc3ccccc3nc2NS(=O)(=O)c2cccs2)cc1	-	-	-	-	?	50µM
COCCN(C)C[C@H]1C[C@H](CO)CN(C(=O)c2ccc(OC)c(F)c2)C1	.	.	.	.	-	.
Cc1ccc(NCCC(=O)c2cccs2)cc1	-	-	50µM	?	-	50µM
CCNC(=O)NC[C@H]1Cn2c(-c3cccc(Cl)c3)cnc2CO1	.	.	.	.	-	.
CCOc1ccccc1/C=C\c1nc(O)c([N+](=O)[O-])c(=O)[nH]1	-	-	-	-	?	-
COc1ccc(OC)c(NC(=O)c2nc(S(=O)(=O)Cc3ccc(F)cc3)ncc2Cl)c1	.	-	?	?	-	7.08µM
COCc1nnc(NC(=O)c2ccc(Cl)cc2[N+](=O)[O-])s1	-	-	-	-	-	15.8µM
CCc1ccc(OCC(=O)N(Cc2ccc(Cl)cc2)C2CCS(=O)(=O)C2)cc1 (stereo not drawn)	.	-	-	-	-	-
Cc1cc(C)c2sc(C)[n+](CCCS(=O)(=O)[O-])c2c1	2.51µM	-	-	-	?	-
Cc1ccc(NC(=S)c2ccc3ccccc3n2)c(C)c1	22.4µM	11.2µM	?	12.6µM	-	8.91µM
COc1ccccc1N=c1sc2ccccc2n1C	56.2µM	-	-	-	-	-
COc1ccc(-c2cn3nc(N4CCCC(C(=O)NCCC(C)C)C4)sc3n2)cc1 (stereo not drawn)	.	.	.	.	-	.
O=C(/C=C/c1ccc[nH]1)c1ccc(F)cc1	-	-	-	-	-	-
Cn1cc(C(=O)NCCc2ccccc2)c(=O)c2cc(S(=O)(=O)N3CCCCC3)ccc21	.	-	-	.	-	-
COC(=O)c1ccc(/C=C/c2ccc3cccc(OC)c3n2)cc1	44.7µM	-	-	-	-	-
CCCCCn1nc(C(=O)OCC(=O)NC(C)c2ccccc2)c2ccccc2c1=O (stereo not drawn)	.	.	.	.	-	.
CCOC(=O)c1ccc(NC(=O)C2CC(=O)Nc3cc(F)ccc32)cc1 (stereo not drawn)	.	.	.	.	-	.
Nc1nc(CN2CCc3ccccc3C2)nc(Nc2ccccc2)n1	-	-	79.4µM	50.1µM	-	?
CC1=CCC2C(=O)N(c3nc4ccccc4n3C)C(=O)C2C1 (stereo not drawn)	-	-	56.2µM	?	-	-
CN(CC(=O)NC(N)=O)CC1CCCCC1	.	.	.	.	-	.
CC(=O)N1[C@H](Cc2ccccc2)C=C[C@]1(C)C(=O)NCc1ccc(C)o1	44.7µM!	-	-	-	.	6.31µM
COc1cc(NC(=S)Nc2ncccc2C)cc(OC)c1OC	50.1µM	-	-	?	15.8µM	10µM
COc1ccccc1N1CCN(c2nc(CSc3ccc(C)cc3)cc(=O)[nH]2)CC1	.	.	.	.	-	.
COC(=O)C(C(=O)OC)C(CC(C(C(=O)OC)C(=O)OC)C(C(=O)OC)C(=O)OC)c1cc(OC)ccc1Br (stereo not drawn)	.	.	.	.	-	.
O=C(Cc1ccc2c(c1)CCC2)OCc1ccc([N+](=O)[O-])cc1	.	.	.	.	-	.
Cc1ccccc1COC1CN(C(=O)C2CCN(C(=O)C3CC3)CC2)C1	.	.	.	.	-	.
N#C/C(=C\c1ccccc1Cl)C(=O)Nc1ccccn1	-	-	-	-	?	-
CC(C)(C)NCc1ccc2c(c1)OCO2	.	.	.	.	-	.

Screens deposited in PubChem BioAssay by National Center for Advancing Translational Sciences (NCATS).
